Test results as given in PubChem BioAssay (NCI).
About 83,000 compounds went through this panel and 20% of them were active in at least one assay; those are over-represented in the sample as a whole.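 Interpretation: 100, growth as untreated; towards 0, rising growth inhibition; 0, no net growth; 0 to -100, cell death. Compounds scoring below 10 were considered active.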 Active and inactive are the calls of the source.

Each compound was assayed on HL-60(TB) leukemia (assay: NCI-60 one-dose screen, 48 h (100 = growth as untreated, 0 = no growth, -100 = all killed)). Settings: 10 µM unless noted.

SMILES | growth
Cc1cc(Nc2ccc(F)cc2)nc(N2CCN(c3ccnc4cc(Cl)ccc34)CC2)n1 | 7.98% (active)
C=C(C)[C@@H]1CC[C@]2(C(=O)N3CCN(C)CC3)CC[C@]3(C)[C@H](CC[C@@H]4[C@@]5(C)C/C(=C/c6ccco6)C(=O)C(C)(C)[C@@H]5CC[C@]43C)[C@@H]12 | 64.2% (inactive)
CCNc1cc2c(cc1Br)-c1ccccc1C2=O | 110% (inactive)
Cc1c2cnccc2c(C)c2c1c1cc(C#N)ccc1n2C | -48.8% (active)
COc1ccc(-c2c(N)n[nH]c2-c2cc(OC)c(OC)c(OC)c2)cc1 | 15.3% (inactive)
CC(=O)N[C@@H](CCC(N)=O)C(=O)O | 107% (inactive)
CN1CCN(Cc2ccc(NC(=O)c3[nH]ncc3Nc3cc(OC4CCCC4)ncn3)cc2)CC1 | -12.7% (active)
Cc1ccc(-n2c(C)nn3c(=O)c4c5c(sc4nc23)CN(C)CC5)cc1 | 96.7% (inactive)
CNC=O | 89.6% (inactive)
CCC(=O)Oc1cc(/C=C/C(=O)O[C@H]2C[C@H]3CN4CCc5c([nH]c6cc(OC)ccc56)[C@@H]4C[C@@H]3[C@@H](C(=O)OC)[C@@H]2OC)ccc1OC | 16.3% (inactive)
